Data published in PubChem BioAssay AID1159577 (Broad Institute, 2015).
In all, about 1,300 compounds went through this assay and about 240 (18%) were called active. Not shown: some 8% with an inconclusive outcome. The rule behind the calls is not given here. The list is a sample of the results. Where a call stands in place of a potency, no number is given. Potency and affinity values are given separately.

Experiment: HepG2 cell cytotoxicity, dose response, cytotoxicity control, cherry-picked samples (AID 1159577)
Settings: HepG2 cytotoxicity counterscreen, plate reader; series mostly up to 19.5 µM
With `COc1ccc(NC(=O)N(C)C[C@H]2OCc3ccccc3-c3c(n(C)c4ccccc34)C(=O)N([C@@H](C)CO)C[C@H]2C)c(OC)c1` the outcome was “inactive”.
For `C[C@@H]1CN([C@@H](C)CO)C(=O)c2cccc(NC(=O)C3CC3)c2O[C@@H]1CN(C)C(=O)Nc1ccc(C(F)(F)F)cc1`, the outcome was “inactive”.
With `COc1cccc(NC(=O)N2[C@H](CO)[C@@H](c3ccccc3)[C@H]2CNCC(C)C)c1` the outcome was “inactive”.
With `O=S(=O)(c1ccccc1)N1C[C@@H]2N[C@H](C1)C2c1ccc(-c2ccc(F)cc2)cc1` (stereo partly drawn) the outcome was “inactive”.
With `CC=Cc1ccc2n(c1=O)C[C@@H]1[C@@H](CO)[C@H](C(=O)N3CCC(Cc4ccccc4)CC3)N(CCC)[C@H]21` (mixture of isomers) the outcome was “inactive”.
In the case of `C[C@H](CO)N1C[C@H](C)[C@@H](CN(C)Cc2ccc(Oc3ccccc3)cc2)Oc2ccc(NS(=O)(=O)c3cn(C)cn3)cc2CC1=O`, the outcome was “inactive”.
For `C[C@H](CO)N1C[C@H](C)[C@H](CN(C)Cc2ccc(Oc3ccccc3)cc2)Oc2ccc(NS(=O)(=O)c3ccc(Cl)cc3)cc2CC1=O`, the outcome was “inactive”.
In the case of `C[C@H]1CN([C@@H](C)CO)C(=O)c2cc(NC(=O)Nc3cccc4ccccc34)ccc2O[C@@H]1CN(C)Cc1ccc(Oc2ccccc2)cc1`, the outcome was “inactive”.
In the case of `C[C@@H]1CN([C@H](C)CO)C(=O)c2cc(NC(=O)Nc3ccc(C(F)(F)F)cc3)ccc2O[C@H]1CN(C)C(=O)Nc1cccc2ccccc12`, the outcome was “inactive”.
In the case of `C[C@H](CO)N1C[C@H](C)[C@@H](CN(C)C(=O)Nc2cccc3ccccc23)Oc2ccc(NC(=O)Nc3cccc4ccccc34)cc2CC1=O`, the outcome was “inactive”.
In the case of `CO[C@H]1CN(C)C(=O)c2cc(NC(=O)C3CC3)ccc2OC[C@@H](C)N(Cc2cc(F)ccc2F)C[C@H]1C`, the outcome was “inactive”.
With `O=S(=O)(c1ccccc1)N1CC[C@@H]2[C@H](CO)Nc3ccc(C#CC4CCCCC4)cc3[C@@H]21` the outcome was “inactive”.
With `COc1ccc2c3c(n(C)c2c1)[C@@H](CO)N(C(=O)C1CCC1)CC31CN(C(=O)Nc2cccc(F)c2)C1` the outcome was “inactive”.
For `COc1cccc(-c2ccc3c(c2)[C@H]2[C@H](CCN2C(=O)C2CCCC2)[C@@H](CO)N3)c1`, the outcome was “inactive”.
With `COCC#Cc1ccc([C@@H]2[C@H](CO)N3CCCCN(S(=O)(=O)c4ccc(OC)cc4)C[C@@H]23)cc1` the outcome was “inactive”.
In the case of `CCC(=O)N1CC2(C1)CN(Cc1cc(F)ccc1F)[C@@H](CO)c1[nH]c3cc(OC)ccc3c12`, the outcome was “inactive”.
With `OC[C@@H]1CC[C@@H]2O[C@H](CCc3ccc(-c4ccc(F)cc4)cc3)[C@H](n3cc(C4CC4)nn3)C[C@@H]2O1` the outcome was “inactive”.
With `CC(C)(C)[S@](=O)N1Cc2cc(C(=O)NCCN3CCCC3)nc(-c3cccc(-c4ccc(C#N)cc4)c3)c2[C@@H]1CCO` the outcome was “inactive”.
For `C/C=C/c1ccc([C@H]2[C@@H](CO)N(CC3CCCCC3)[C@@H]2CNC(C)C)cc1`, the outcome was “inactive”.
In the case of `C/C=C/c1ccccc1[C@@H]1[C@@H](CO)N(S(=O)(=O)c2cccc(F)c2)[C@H]1C#N`, the outcome was “inactive”.
In the case of `C/C=C/c1ccc([C@H]2[C@@H](C#N)N(C(=O)NC3CCCC3)[C@@H]2CO)cc1`, the outcome was “inactive”.
With `C/C=C/c1ccc([C@H]2[C@@H](CO)N(CC3CCCC3)[C@@H]2CNC(=O)NC(C)C)cc1` the outcome was “inactive”.
In the case of `C/C=C/c1ccc([C@H]2[C@@H](CO)N(C(=O)CC)[C@@H]2CNCC2CCCCC2)cc1`, the outcome was “inactive”.
For `CCc1csc(N2[C@H](C#N)[C@H](c3ccccc3-c3ccc(F)cc3)[C@H]2CO)n1`, the outcome was “inactive”.
For `C[C@@H]1CN([C@@H](C)CO)C(=O)c2cccc(NC(=O)Nc3ccccc3)c2O[C@@H]1CN(C)C(=O)Nc1ccc(F)cc1`, the outcome was “inactive”.
In the case of `COc1ccc2c3c(n(C)c2c1)[C@@H](CO)N(C(=O)c1ccc(F)cc1)CC31CN(CC2CCOCC2)C1`, the outcome was “inactive”.
In the case of `CCCN1C[C@@H](C)[C@H](OC)CN(C)C(=O)c2ccc(NC(=O)c3cccc(F)c3)cc2OC[C@H]1C`, the outcome was “inactive”.
With `COc1ccc2c3c(n(C)c2c1)[C@@H](CO)N(CC1CCCCC1)CC31CCN(Cc2nccs2)CC1` the outcome was “inactive”.
In the case of `COc1ccc2c3c(n(C)c2c1)[C@@H](CO)N(Cc1ccccc1F)CC31CCN(CC2CC2)CC1`, the outcome was “inactive”.
With `COc1ccc2c3c(n(C)c2c1)[C@@H](CO)N(Cc1ccc(Cl)cc1)CC31CCN(CC2CC2)CC1` the outcome was “inactive”.
With `COc1ccc2c3c(n(C)c2c1)[C@H](CO)N(Cc1ccccc1F)CC31CCN(CC2CC2)CC1` the outcome was “inactive”.
With `CCC(=O)N1CCC2(CC1)CN(Cc1cccc(Cl)c1)[C@H](CO)c1c2c2ccc(OC)cc2n1C` the outcome was “inactive”.
With `COc1ccc2c3c(n(C)c2c1)[C@H](CO)N(Cc1ccncc1)CC31CCN(C(=O)Cc2ccncc2)CC1` the outcome was “inactive”.
For `COc1ccc2c3c(n(C)c2c1)[C@@H](CO)N(C(=O)c1ccccc1)CC31CCN(C(=O)c2ccccc2)CC1`, the outcome was “inactive”.
With `COc1ccc2c3c(n(C)c2c1)[C@H](CO)N(C(=O)c1ccccc1)CC31CCN(C(=O)c2ccccc2)CC1` the outcome was “inactive”.
With `COc1ccc(-c2ccccc2[C@H]2[C@@H](CO)N(C(=O)C3CCOCC3)[C@H]2C#N)cc1` the outcome was “inactive”.
In the case of `COc1ccc2c3c(n(C)c2c1)[C@H](CO)N(Cc1cccnc1)CC31CN(C(=O)NC(C)C)C1`, the outcome was “inactive”.
With `CC(C)(C)[S@](=O)N1Cc2cc(C(=O)NCCN3CCCCC3)nc(-c3cccc(-c4cccc(C#N)c4)c3)c2[C@@H]1CCO` the outcome was “inactive”.
In the case of `C[C@@H]1CN([C@@H](C)CO)S(=O)(=O)c2ccc(C#Cc3ccncc3)cc2O[C@H]1CN(C)S(=O)(=O)c1ccc(F)cc1`, the outcome was “inactive”.
With `OC[C@H]1CC[C@@H]2O[C@H](CCc3ccc(C#CCc4ccccc4)cc3)[C@@H](n3cc(-c4ccccc4)nn3)C[C@@H]2O1` the outcome was “inactive”.
In the case of `O=C(C1CCCC1)N1CC[C@@H]2[C@H]1c1cc(C3=CCCCC3)ccc1N[C@@H]2CO`, the outcome was “inactive”.
In the case of `Cc1ccc(S(=O)(=O)N(C)C[C@@H]2OCc3ccccc3-c3c(n(C)c4ccccc34)C(=O)N([C@@H](C)CO)C[C@@H]2C)cc1`, the outcome was “inactive”.
In the case of `COc1ccc(S(=O)(=O)N[C@@H]2CC[C@H](CCn3cc(-c4ccccc4F)nn3)O[C@@H]2CO)cc1`, the outcome was “inactive”.
For `CCCc1cn([C@H]2C[C@@H]3O[C@H](CO)CC[C@@H]3O[C@@H]2CCc2ccc(-c3ccc(OC)cc3)cc2)nn1`, the outcome was “inactive”.
In the case of `CCCc1cn([C@H]2C[C@@H]3O[C@@H](CO)CC[C@@H]3O[C@@H]2CCc2ccc(-c3ccc(OC)cc3)cc2)nn1`, the outcome was “inactive”.
With `COc1cccc(-c2cn(CC[C@@H]3CC[C@H](NS(=O)(=O)c4ccccc4Cl)[C@H](CO)O3)nn2)c1` the outcome was “inactive”.
In the case of `CCC(=O)N1C[C@H](C)[C@H](OC)CN(C)C(=O)c2cc(NC(=O)Nc3cccc(F)c3)ccc2OC[C@@H]1C`, the outcome was “inactive”.
With `O=C(Nc1cccc(F)c1)N[C@@H]1CC[C@H](CCNS(=O)(=O)c2cccc(Cl)c2)O[C@H]1CO` the outcome was “inactive”.
With `C[C@H]1CN([C@@H](C)CO)C(=O)c2c(c3ccccc3n2C)-c2ccccc2CO[C@H]1CN(C)S(=O)(=O)c1ccccc1C#N` the outcome was “inactive”.
For `COc1ccc(C#Cc2ccc3c(c2)[C@@H]2[C@@H](CCN2C(=O)C2CCC2)[C@H](CO)N3)cc1`, the outcome was “inactive”.
In the case of `O=C(Nc1ccccc1F)N1CCCCN2[C@@H](CO)[C@H](c3ccc(C#Cc4cccnc4)cc3)[C@@H]2C1`, the outcome was “inactive”.
With `CN1CCCCN2[C@@H](CO)[C@@H](c3ccc(-c4cccnc4)cc3)[C@@H]2C1` the outcome was “inactive”.
With `O=C(Nc1ccccc1F)N1CCCCN2[C@H](CO)[C@H](c3ccc(C#Cc4cccnc4)cc3)[C@@H]2C1` the outcome was “inactive”.
In the case of `COCC(=O)Nc1ccc2c(c1)C(=O)N(C)C[C@@H](OC)[C@H](C)CN(CC1CCCCC1)[C@@H](C)CO2`, the outcome was “inactive”.
In the case of `CCCN1C[C@H](C)[C@@H](OC)CN(C)C(=O)c2cc(NC(=O)Nc3cccc(F)c3)ccc2OC[C@H]1C`, the outcome was “inactive”.
In the case of `CCC(=O)N[C@H]1C=C[C@H](CC(=O)NCC2CCCCC2)O[C@@H]1CO`, the outcome was “inactive”.
For `CCC(=O)N1CCC2(CC1)CN(Cc1ccc3c(c1)OCO3)[C@@H](CO)c1c2c2ccc(OC)cc2n1C`, the outcome was “inactive”.
In the case of `COc1ccc2c3c([nH]c2c1)[C@H](CO)N(Cc1cccc(F)c1)CC31CCN(Cc2ccccn2)CC1`, the outcome was “inactive”.
For `CCCC(=O)Nc1ccc2c(c1)OC[C@@H](C)N(Cc1cc(-c3ccccc3)on1)C[C@@H](C)[C@H](OC)CN(C)C2=O`, the outcome was “inactive”.
For `CCCC(=O)N1CC2(C1)CN(S(=O)(=O)c1ccc(C)cc1)[C@@H](CO)c1[nH]c3cc(OC)ccc3c12`, the outcome was “inactive”.
With `COc1cccc(-c2ccc([C@H]3[C@H](CO)N4CCCCN(CC5CC5)C[C@@H]34)cc2)c1` the outcome was “inactive”.
In the case of `COc1cccc(S(=O)(=O)N(C)C[C@@H]2OCc3ccccc3-c3c(n(C)c4ccccc34)C(=O)N([C@H](C)CO)C[C@@H]2C)c1`, the outcome was “inactive”.
With `COc1ccc2c3c(n(C)c2c1)[C@H](CO)N(C(=O)Nc1ccc(F)cc1)CC31CCN(C(=O)c2cccnc2)CC1` the outcome was “inactive”.
For `CCCC(=O)Nc1ccc2c(c1)OC[C@@H](C)N(Cc1ccc(F)cc1)C[C@@H](C)[C@H](OC)CN(C)C2=O`, the outcome was “inactive”.
In the case of `CC=Cc1ccc2n(c1=O)C[C@H]1[C@H](CO)[C@@H](C(=O)N3CCC(Cc4ccccc4)CC3)N(CCC)[C@@H]21` (mixture of isomers), the outcome was “inactive”.
With `C[C@H](CO)N1C[C@H](C)[C@H](CN(C)S(=O)(=O)c2ccc(F)cc2)OCc2ccccc2-c2c(n(C)c3ccccc23)C1=O` the outcome was “inactive”.
In the case of `Cc1ccc(-c2ccccc2[C@H]2[C@@H](C#N)N(C(=O)c3cccc(F)c3)[C@H]2CO)cc1`, the outcome was “inactive”.
In the case of `C[C@H]1CN([C@@H](C)CO)C(=O)c2c(c3ccccc3n2C)-c2ccccc2CO[C@@H]1CN(C)S(=O)(=O)c1cccc(F)c1`, the outcome was “inactive”.
